This experiment in a line: M. tuberculosis growth inhibition, HTS (AID 1259417).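 Note: bacteria grown with compound for 5 days at 37 °C.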 Conditions: stronger effect = higher value, concentration not given here.
Where [1] appears, read: M. tuberculosis DsRed fluorescence growth inhibition.
Where [2] appears, read: M. tuberculosis growth inhibition.

For 26 compounds, inhibition results are on record in PubChem BioAssay AID1259417 (TB Discovery Research, Infectious Disease Research Institute, 2018).

Structures are written as SMILES. About 760 (69%) of roughly 1,100 compounds were called active. The rule behind the calls is not given here. So high a share suggests a set chosen from earlier hits. Some of the results follow.

Turning to `CCOC(=O)COc1ccc2c(=O)c(-c3ccccc3F)coc2c1C`, the inhibition is, setting by setting: under setting [1], 77.2% (active); under setting [2], 94.8%.
Turning to `O=C(C[n+]1cc(-c2ccc(Cl)c(Cl)c2)n2c1CCC2)N1c2ccccc2Sc2ccccc21`, the inhibition under setting [1] is 37.7% (active) and the inhibition under setting [2] stood at 43.1%.
As to `CCC(=O)Oc1cccc2ccc(C=Cc3ccccc3F)nc12`, the inhibition runs as follows: under setting [1], 92.1% (active); under setting [2], 87.6%.
As for `Cc1cc2ncn(CCOc3ccc(Cl)cc3)c2cc1C`, the inhibition under setting [1] was 88.3% (active) and the inhibition under setting [2] turned out to be 95.9%.
As for `O=C(C1CCN(c2nnc(-n3cccc3)s2)CC1)N1CCN(c2cccc(C(F)(F)F)c2)CC1`, the inhibition is, setting by setting: under setting [1], 68.1% (active); under setting [2], 27.8%.
As for `Nc1nnc(Sc2ncccc2[N+](=O)[O-])s1`, the inhibition is, setting by setting: under setting [1], 98.8% (active); under setting [2], 98.6%.
`CCCC(=O)Nc1nnc(-c2ccc(C)cc2C)o1`: the inhibition reads like this: under setting [1], 2.17% (inactive); under setting [2], 26.4%.
Turning to `CCOc1cc2c3c(c1)C1(C(=O)N3C(C)(C)C=C2C)C(C#N)=C(N)Oc2cc(O)ccc21` (configuration not stated), the inhibition is 10.6% (inactive) under setting [1] and -4.41% under setting [2].
In the case of `CCOc1cccc(N2C(=O)CC(SC(N)=NN=C(C)c3ccc(Cl)s3)C2=O)c1` (configuration not stated), the inhibition under setting [1] was 6.46% (inactive) and the inhibition under setting [2] was -10.4%.
On the same counts, the results for `COC(=O)C(C)Oc1ccc2c(=O)c(-c3ccc(Br)cc3)c(C)oc2c1` (configuration not stated) are 32.6% (active) and 92.3%.
`O=C(NCCc1ccc(Cl)cc1)c1ccc(CNc2c(N3CCOCC3)c(=O)c2=O)cc1`: the inhibition under setting [1] is 96% (active) and the inhibition under setting [2] was found to be 88.6%.
`CC(C)=CCN1CCN(CCC2=C(C)CCCC2(C)C)CC1CCO` (configuration not stated): the inhibition under setting [1] was -2.34% (inactive) and the inhibition under setting [2] was determined as -26.9%.
On the same counts, the results for `Cc1cc(OCC(=O)NC2C3CC4CC(C3)CC2C4)cc(C)c1Br` (configuration not stated) are 98.6% (active) and 72%.
Regarding `O=C1NN=C2C1=NC1(CCCCC1)Cc1ccccc12`, the inhibition runs as follows: under setting [1], 99.4% (active); under setting [2], 99%.
Turning to `Cc1ccccc1C(=O)Nc1sc2c(c1C(=O)N1CCN(Cc3ccccc3)CC1)CCCCC2`, the inhibition by setting is: under setting [1], -0.558% (inactive); under setting [2], -12.1%.
The matching figures for `CCCCOc1ccc(S(=O)(=O)Nc2ccc(I)cc2)cc1`: -1.45% (inactive) and 17.1%.
On to `CCOC(=O)COc1ccc(S(=O)(=O)N2CCc3ccccc3C2)cc1`, for which the inhibition under setting [1] was 80.1% (active) and the inhibition under setting [2] is 96.9%.
On to `COc1ccccc1-c1coc2cc(OCC(=O)OCc3ccccc3)ccc2c1=O`, for which the inhibition reads like this: under setting [1], 36.9% (active); under setting [2], 64.7%.
As to `CCC(=Nc1ccccc1O)C1=C(O)CC(c2ccccc2)CC1=O` (configuration not stated), the inhibition reads like this: under setting [1], 98.9% (active); under setting [2], 98.8%.
Turning to `CCOC(=O)CNC(=O)CSc1ncnc2c1nnn2Cc1ccccc1F`, the inhibition was 17.3% (inactive) under setting [1] and 22.5% under setting [2].
The matching figures for `CCCCc1cc(=O)oc2cc(OCC(=O)OCc3ccccc3)c(Cl)cc12`: 33.1% (active) and 73.7%.
Regarding `Cc1ccc(S(=O)(=O)Nc2ccc(NC(=O)Nc3cccc(C(F)(F)F)c3)cc2)cc1`, the inhibition runs as follows: under setting [1], 1.5% (inactive); under setting [2], -12.5%.
On the same counts, the results for `Cc1ccc(C(=O)Nc2nc(-c3ccccc3)c(-c3ccccc3)o2)cc1` are 80.4% (active) and 65.6%.
`CC(C)(C)c1ccc(-n2c(=O)[nH]c3c(C(N)=O)nc(CCc4ccccc4)nc32)cc1`: the inhibition is 2.16% (inactive) under setting [1] and -28.9% under setting [2].
The matching figures for `COC(=O)c1ccc(N2C(=O)CC(N(CCc3ccccc3)C(=S)Nc3ccccc3)C2=O)cc1` (configuration not stated): 2.64% (inactive) and -9.4%.
Regarding `COC(=O)COc1ccc(NC(=O)c2cccc(C)c2)cc1`, the inhibition reads like this: under setting [1], 68.2% (active); under setting [2], 87.4%.
